Source: PubChem BioAssay
Luc counter: counter-screen: inhibitors of Kinase-Glo firefly luciferase; Kinase-Glo luciferase, ATP luminescence, 8 min; Potency, µM (top dose mostly 38.3 µM), for inactives: at the top dose activity change, negative = inhibition, hits mostly inhibitors; Q27757; 0.28% of 200,000 active; also: % is scaled to controls: 0 for no effect and ±100 for the full control effect; nearly all actives have a fitted effect of over 60% in size
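Light output from Kinase-Glo luciferase with luciferin and 10 uM ATP in 50 mM imidazole pH 7.2, KCl, MgCl2, Tween 20, BSA; compound pin-delivered, 8-min ambient incubation, then luminescence read.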
ELG1 genotox: inducers of genotoxicity in HEK293T ELG1-luciferase cells; 1.3% of 330,000 active; Potency, µM (highest dose often 46 µM), for inactives: at the top dose activity change, positive = activation, most hits filed as activators; HEK293T ELG1-luciferase reporter, luminescence, 16 h; AID 504466; also: % of control where 0% means no effect; nearly all actives have a fitted effect of over 60% in size
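Reporter readout depends on ELG1 protein level, which increases with genetic stress. After 16 hr compound exposure at 37 °C, luciferase activity was quantified using ONE-Glo.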
Rab9 prom act: Rab9 promoter activation; 2.8% of 320,000 active; Huh7 Rab9 promoter-luciferase reporter, luminescence, 24 h; Potency, µM (doses to about 9.22 µM), for inactives: at the highest dose activation, negative = inhibition, usual class: activators; also: % of control where 0% means no effect; nearly all actives have a fitted effect of over 60% in size
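Luminescence read-out: Huh7 cells stably expressing Rab9-luciferase, treated 24 h with compound at 37 °C, then lysed with luciferase reagent for 10 min at ambient before reading.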
FLuc counter: counter-screen for miR-21 project: firefly luciferase inhibitors or activators. P08659. AID 588342. Potency, µM (highest dose often 57.5 µM), for inactives: at the highest dose activity change, negative = inhibition, hits mostly inhibitors. purified FLuc, Km substrates, luminescence inhibition. 6.9% of 360,000 active;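 also: plate controls were vehicle for no effect and reference inhibitor for full effect; nearly all actives have a fitted effect of over 55% in size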
Target sequence (P08659 whole entry, looked up): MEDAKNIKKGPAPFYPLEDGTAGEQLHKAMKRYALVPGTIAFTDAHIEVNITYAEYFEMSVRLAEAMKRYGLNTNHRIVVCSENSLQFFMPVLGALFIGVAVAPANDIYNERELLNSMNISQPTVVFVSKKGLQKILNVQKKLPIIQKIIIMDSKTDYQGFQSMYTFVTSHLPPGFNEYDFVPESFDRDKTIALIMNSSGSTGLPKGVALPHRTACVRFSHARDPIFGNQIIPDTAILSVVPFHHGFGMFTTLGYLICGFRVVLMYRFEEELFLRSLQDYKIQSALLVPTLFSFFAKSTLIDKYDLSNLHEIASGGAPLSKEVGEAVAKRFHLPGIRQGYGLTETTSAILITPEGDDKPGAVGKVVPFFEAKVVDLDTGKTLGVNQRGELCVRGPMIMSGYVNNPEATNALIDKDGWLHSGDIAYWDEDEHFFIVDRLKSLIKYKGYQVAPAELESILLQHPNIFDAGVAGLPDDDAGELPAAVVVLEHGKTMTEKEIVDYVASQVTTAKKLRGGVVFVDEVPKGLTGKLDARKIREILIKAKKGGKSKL
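Biochemical qHTS of compounds, final roughly 60 µM downward over six points, against 10 nM purified firefly luciferase using Km concentrations of substrates (10 uM D-luciferin, 10 uM ATP) in Tris acetate pH 7.5 buffer; luminescence output.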
NPC1 prom act: activates the NPC1 promoter. Potency, µM (doses to about 9.22 µM), for the others: top-dose activation, hits mostly activators. 2.4% of 320,000 active. Huh7 NPC1 promoter luciferase reporter, 24 h; also: % of control where 0% means no effect; nearly all actives have a fitted effect of over 60% in size
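Readout is luciferase luminescence, reflecting NPC1 promoter activation in stably transfected Huh7 cells after 24 h compound exposure at 37 °C in reduced-serum medium with 10% FBS.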
SMN2 splice enh: enhancers of SMN2 splice variant expression. HEK293 SMN2-luciferase splicing reporter, luminescence, 30-36 h. 2.8% of 210,000 active. AID 1458. Potency, µM (top dose mostly 46.1 µM), for the others: at the top dose activity change, positive = activation, most hits filed as activators; also: % of control where 0% means no effect; nearly all actives have a fitted effect of over 55% in size
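HEK293 cells carry an SMN2 minigene-luciferase reporter in which exon 7 inclusion puts luciferase in frame. Cells were seeded at 2000 cells/well, attached for 10-12 hours, then exposed to compounds for 30-36 hours at 37C before ONE-Glo luminescence.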
An asterisk follows results filed as active; ? = inconclusive; · = no result shown; [ ] = remark or other dose. An excerpt weighted towards active compounds, which were near 7.5% of everything screened. Calls follow the shape of the dose curve; as a rule, active = well fitted curve in the direction sought with a large enough effect; inconclusive = small, poorly fitted or top-dose-only effect, or another doubt; inactive = no such curve, though single readings can be large; an effect the other way counts as inactive or inconclusive. Potency is read from the fitted curve at half-maximal effect.

SMILES	Luc counter	ELG1 genotox	Rab9 prom act	FLuc counter	NPC1 prom act	SMN2 splice enh
CC(C)(CNC(=O)c1ccc(-c2ccccc2Cl)o1)N1CCOCC1	·	13µM*	?	?	?	·
CCCN(CCC)CCNC(=O)C(NS(=O)(=O)c1ccc2c(c1)CCC(=O)N2)c1ccccc1 (stereo not drawn)	-4%	3%	-3%	-2%	0%	-10%
c1ccc(-c2cnc(-c3ccccc3)nc2)cc1	-25%	?	0.35µM*	0.3µM*	0.56µM*	7.1µM*
O=C(COc1ccccc1F)Nc1c(C(=O)Nc2cccc(F)c2)oc2ccccc12	·	·	·	6%	·	6%
COC(=O)c1cc(-c2ccccc2)on1	-2%	2%	1%	17µM*	-21%	8%
Cc1ccsc1/C=N/Nc1ncnc2nc[nH]c12	?	15µM*	3.5µM*	19µM*	2.5µM*	11µM*
O=C(N/N=C/c1ccc(Cl)c([N+](=O)[O-])c1)c1cc(-c2ccccc2)nc2ccccc12	9%	26%	1%	?	-6%	-34%
Cc1cc2nc(-c3ccccc3)cc(=O)n2[nH]1	·	11%	?	6.7µM*	?	·
CCOC(=O)Cc1nnc(NC(=O)c2ccccc2OC)s1	-5%	13%	-33%	17µM*	7%	-8%
Cc1c(NC(=O)c2cc(-n3cnnc3)ccc2Cl)cccc1-c1nc2ccccc2s1	-22%	10%	3.5µM*	0.6µM*	?	5.6µM*
Cc1cc(C(=O)NCCc2ccc(S(=O)(=O)NC(=O)NN3CCCCCC3)cc2)no1	2%[39.9 µM]	·	·	·	·	·
CCc1ccc(C(=O)c2cn(CC(=O)Nc3cc(F)ccc3F)c3nc(C)ccc3c2=O)cc1	·	·	·	-2%	·	·
COC(=O)C1CCN(C(=O)CSc2nc3ccc(OC)cc3[nH]2)CC1	-1%	5%	-2%	0%	15%	11%
CC1=C(C(=O)Nc2cccc(C(=O)NCc3ccc(F)cc3)c2)SCCO1	·	-3%	-10%	-18%	-4%	·
O=C(N/N=C/c1ccc([N+](=O)[O-])o1)c1ccc2c(c1)OCO2	·	-4%	13%	?	-11%	·
O=C(Oc1cccc(-c2cnc3ccccc3n2)c1)c1ccco1	-1%	?	3.2µM*	24µM*	?	13µM*
CCC(CC)C(=O)Nc1nc2c(s1)CC(C)CC2 (stereo not drawn)	·	·	·	-21%	·	·
O=c1[nH]ncc(N/N=C\c2ccc(O)cc2O)c1Cl	-8%	?	-1%	?	0%	23%
O=C(NCc1ccccc1F)C(=O)NCC(c1ccco1)S(=O)(=O)c1cccs1 (stereo not drawn)	·	·	·	0%	·	·
COc1ccc(CNC(=O)c2ccc3c(c2)CCN3S(=O)(=O)c2ccccc2)cc1	·	·	·	0%	·	-20%
Cc1cccc(C)c1-n1c(C)cc(/C=N/NC(=O)CSc2ncccn2)c1C	1%	9%	-2%	?	2%	-5%[1.84 µM]
CCCSc1ncc(Cl)c(C(=O)Nc2sc3c(c2C(=O)NCC)CCCC3)n1	·	·	·	-4%	·	1%
O=C(O)c1ccc(N/N=C/C=C/c2ccccc2)cc1	·	?	0.25µM*	0.6µM*	0.32µM*	·
O=C(CCc1nnc(C2CCCCC2)o1)N1CCN(c2ccccc2F)CC1	·	?	3.5µM*	12µM*	2.5µM*	·
O=C1OC2(CCCCC2)OC(=O)C1=CNc1ccc2c(c1)OCO2	-2%	5%	0%	?	8%	11%
SMILES	Luc counter	ELG1 genotox	Rab9 prom act	FLuc counter	NPC1 prom act	SMN2 splice enh
Cc1cc(C)c2nc3nc(C)c(C)cc3c(N)c2c1	3%	13%	-29%	17µM*	-17%	-79%
Nc1nc(N)nc(COc2ccccc2)n1	?	?	4.5µM*	?	?	11µM*
COc1cccc(C(=O)NC2=NCCS2)c1	-19%	?	0.56µM*	6µM*	1µM*	2µM*
O=C1OCCC1Sc1nnc(-c2ccc(O)cc2)o1 (stereo not drawn)	-10%	1%	-2%	?	2%	-6%
O=C(Nc1ccc(F)cc1F)c1csc(-c2cccs2)n1	-2%	-5%	?	6.7µM*	0%	?
CCc1nnc(NS(=O)(=O)c2ccc(N=Cc3c(C)[nH]n(-c4ccc(Cl)cc4)c3=O)cc2)s1	-8%	4%	3%	-20%	1%	-9%[1.84 µM]
CCOC(=O)c1ccc(NC(=O)Nc2cccc(C)n2)cc1	-4%	?	5%	1%	10%	6%
Cc1ccc(OCC(=O)Nc2ccc(-c3nc4ccc(C)cc4o3)cc2)cc1	·	·	·	-2%	·	0.63µM*
COc1cccc(-c2cc(C(=O)Nc3nc4ccccc4s3)c3ccccc3n2)c1	-4%	-4%	-4%	17µM*	-3%	-37%
O=C(NCc1cccn1Cc1ccccc1)Nc1cccc(C(F)(F)F)c1	·	·	·	6%	·	·
COc1ccccc1/C=C/C(=O)NNC(=O)c1cccs1	1%	?	23%	?	22%	27%
O=C(CSc1nnc(SCc2cccc3ccccc23)s1)N=Nc1c(O)[nH]c2ccccc12	6%	16%	-2%	3%	0%	-12%
CC1CCN(c2ccc3nnc(CCC(=O)Nc4cccc(F)c4)n3n2)CC1	·	0%	-1%	1%	-1%	·
COc1ccc2c(c1)CC/C(=C\Nc1ccc3c(c1)OCO3)C2=O	-9%	8%	2.5µM*	1.2µM*	3.5µM*	35µM*
CC(C)Oc1ccc(CNC(=O)c2cccc(NC(=O)c3nsc4ccccc34)c2)cc1	·	·	·	9.5µM*	·	·
Cc1ccc(C(=O)O)cc1NC(=O)c1nsc2ccccc12	·	·	·	?	·	18%
Cc1nn(C)c(Cl)c1/C=N/OC(=O)c1ccc(F)cc1	-1%	0%	1%	17µM*	-2%	9%
CCc1ccc(C2=NN(C(C)=O)C(c3ccco3)C2)cc1 (stereo not drawn)	?	16µM*	1.8µM*	8.5µM*	3.5µM*	13µM*
COc1ccccc1CNC(=O)C(=O)c1cn(CC(=O)N2CCOCC2)c2ccccc12	·	4%	12%	?	-1%	·
COC(=O)C(C)Oc1ccc2c(c1)O/C(=C\c1ccco1)C2=O (stereo not drawn)	·	0%	-8%	3µM*	-5%	·
Cn1cc(-c2nc3cnc(Oc4ccccc4)nc3n(CCC#N)c2=O)c2ccccc21	-1%	·	·	·	·	1%
Oc1ccc(N=Cc2ccc(-c3cccs3)s2)cc1	-2%	0%	-1%	8.5µM*	-4%	-34%
Brc1ccc2nc(-c3cccs3)c(NCC3CCCO3)n2c1 (stereo not drawn)	-7%	-8%	27%	12µM*	?	·
CCc1ccc(NC(=O)c2cc(C(C)=O)n3ccccc23)cc1	·	·	·	15µM*	·	·
Cc1ccc(/C=C/C(=O)Nc2ncc(C)s2)o1	-1%	?	2.8µM*	1.9µM*	3.5µM*	3.2µM*
O=C(Nc1ccon1)Nc1cccc(Cl)c1Cl	·	-1%	14%	2%	-4%	·
